# Screens (PubChem)
# TRPML1 ag: agonists of human TRPML1 channel. Q9GZU1. 410,000 tested, 0.12% active. TRPML1-expressing cells, Ca2+ dye fluorescence, FDSS. activation, % (no concentration beside the values); in the data active = activation above about 50%; inconclusive = mostly about 30% to 49%; note: 0% is about no effect
# Target sequence (Q9GZU1 whole entry, looked up): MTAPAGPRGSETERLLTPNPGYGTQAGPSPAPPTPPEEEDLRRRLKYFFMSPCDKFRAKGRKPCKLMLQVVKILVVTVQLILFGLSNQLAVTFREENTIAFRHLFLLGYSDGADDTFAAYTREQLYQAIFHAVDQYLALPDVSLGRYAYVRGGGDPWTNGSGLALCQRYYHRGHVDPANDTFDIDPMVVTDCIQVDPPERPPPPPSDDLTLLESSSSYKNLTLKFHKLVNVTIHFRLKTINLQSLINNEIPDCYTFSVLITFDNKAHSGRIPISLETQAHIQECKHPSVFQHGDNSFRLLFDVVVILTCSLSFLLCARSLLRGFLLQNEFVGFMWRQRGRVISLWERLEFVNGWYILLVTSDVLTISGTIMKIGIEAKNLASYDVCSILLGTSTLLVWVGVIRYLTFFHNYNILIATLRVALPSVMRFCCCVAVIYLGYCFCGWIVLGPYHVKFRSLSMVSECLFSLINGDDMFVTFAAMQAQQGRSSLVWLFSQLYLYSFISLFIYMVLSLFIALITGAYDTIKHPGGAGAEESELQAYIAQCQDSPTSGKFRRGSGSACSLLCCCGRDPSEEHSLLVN
#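 Tetracycline-induced TRPML1-DL cells are seeded and incubated overnight before loading with a no-wash Ca2+ dye and quencher. Agonist activity is taken from the 110 s fluorescence read following compound pin-transfer on an FDSS, before EC80 54-4 challenge.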
# TRPML1 blocker: blocks the human TRPML1 channel; activity change, negative = inhibition, % (no concentration beside the values); Q9GZU1; 390,000 tested, 0.02% active; TRPML1-inducible cells, Ca2+ dye fluorescence, FDSS; hits give low values; inhibition of EC80 agonist-evoked calcium signal; in the data active = activity change below about -50%; inconclusive = between about -30% and that limit;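 note: stimulus is agonist 54-4 at its EC80 concentration; % is set by controls: 0 for no effect and ±100 for the full control effect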
#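 Tet-induced TRPML1-DL cells loaded with Ca8 no-wash calcium dye were read kinetically on FDSS. Compound addition was followed by EC80 agonist 54-4 (4 uM final); inhibition was read over 110 s.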
# TRHR PAM: allosterically enhances the human TRH receptor; P34981; TRHR cells, fluo-8 calcium fluorescence, EC20 TRH enhancement; enhancement, % at 2 µM; 360,000 tested, 0.66% active; AID 493056; in the data active = enhancement above about 30%; note: 0% is about no effect
#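 Enhancer read-out: after compound pinning and an initial kinetic agonist-mode read, an EC20 of TRH (10 nM final) was injected and fluo-8 calcium signal (Ex 480/Em 530) followed at 1 s/cycle for 100 cycles in TRHR-expressing cells.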
# KCNH2 3.1 block: inhibitors of human KCNH2 3.1 potassium channel isoform; U2OS KCNH2 3.1, thallium flux FluxOr; hits give low values; activity change, % (tested at about 1.8 µM); 340,000 tested, 0.95% active; AID 720553;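 active = maximum activity change below -70%; inconclusive = maximum activity change from -70% to -50%; inactive = maximum activity change above -50%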;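 note: thallium influx rate constant from kinetic fluorescence after stimulation buffer; % is set by controls: 0 for no effect and ±100 for the full control effect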
#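 Virally transduced U2OS (3.1 isoform, 4 h infection in dark at RT) → overnight 37 C → FluxOr + Red40 in HBSS/HEPES, 45 min → stimulation buffer, 2 min kinetic read → rate constant vs DMSO controls.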
# TRHR agonist: activates the human TRH receptor; P34981; TRHR cells, calcium flux fluo-8, FDSS agonist mode; activation, % at 2 µM; 360,000 tested, 0.18% active; AID 493084; in the data active = activation above about 30%; note: 0% is about no effect
#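 Agonist-mode FDSS calcium read (Ex 480/Em 530, 1 s cycles) in 1536-well TRHR cells with fluo-8 dye, after 10-cycle baseline and 23 nL compound addition; TRH at EC20 (10 nM final) added afterwards for the enhancer phase.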
# KCNH2 WT inh: blocks the wildtype human KCNH2 potassium channel. 340,000 tested, 0.37% active. AID 720551. U2OS, BacMam KCNH2, thallium flux FluxOr; hits give low values. Q12809. activity change, % at 1.84 µM;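 active = maximum activity change below -70%; inconclusive = maximum activity change between -70% and -50%; inactive = maximum activity change above -50%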; note: % is set by controls: 0 for no effect and ±100 for the full control effect
#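 U2OS cells were transduced with wild-type KCNH2 virus (2.03 x 10^8 / mL) for 4 h at room temperature, then cultured overnight at 37 C. Thallium flux was read with FluxOr dye. Rate constants were normalized to DMSO controls.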
# * hit, by the source's call; ? = inconclusive; . = no result shown. Sampled rows, rich in hits. Any-hit rate of the full collection: about 1.7%.
SMILES,TRPML1 ag,TRPML1 blocker,TRHR PAM,KCNH2 3.1 block,TRHR agonist,KCNH2 WT inh
COc1ccc(NC(=O)c2cccc(S(=O)(=O)N3CCc4ccccc43)c2)c(OC)c1,0.0,12.3,.,8.5,.,-88.9*
COC(=O)c1cc2n(n1)CCN(Cc1ccccc1Cl)C2=O,-0.3,-12.0,32.1*,.,-0.1,17.3
CC(C)(C)n1nnnc1C(c1ccc(F)cc1)N(Cc1ccc(F)cc1)Cc1ccco1 (centres undefined),?,-27.5,-12.2,-15.4,0.7,-1.1
C=CCOc1ccc(C2=NOC(C(=O)Nc3ccc4c(c3)OCCO4)C2)cc1OC (centres undefined),-1.5,25.7,0.5,3.8,-1.1,-189.4*
CCOc1ccc(/C(O)=C2/C(=O)C(=O)N(CCCN3CCOCC3)C2c2ccc(C)cc2)cc1C (centres undefined),0.1,-3.1,-4.3,8.8,0.3,19.8
CN(C)c1nc(N(C)C)nc(N(C#N)CCOc2ccccc2)n1,2.4,-1.9,-4.0,8.6,0.3,1.4
CSc1ccc(/C=N/NC(=O)CN2CCN(Cc3ccc(C)cc3)CC2)cc1,-0.6,7.4,14.8,-113.3*,0.8,-46.7
COc1cccc(N/C(N)=N/c2nc(C(F)(F)F)cc(C(F)(F)F)n2)c1,1.8,6.7,0.6,-0.8,-0.2,-13.1
CCC1=NN(C(=O)c2ccc(Cl)cc2)C(O)(c2ccccc2)C1 (centres undefined),.,.,-10.8,-26.1,0.0,-2.4
Cc1cccc(OCCC(=O)NCC(=O)Nc2c(C)cccc2C)c1,0.5,-1.7,31.1*,-9.4,-0.5,20.8
COc1cccc(C(NC(C)=O)c2nc(-c3cccc(C(=O)O)c3)cs2)c1 (centres undefined),-0.3,.,.,.,.,.
Cc1ccc(C(OCC(O)CN2CCCCC2)c2ccccc2)cc1 (centres undefined),-0.7,-5.3,1.0,-34.3,1.3,6.7
O=c1nc(-c2ccccc2Cl)c2cc(F)ccc2[nH]1,.,.,2.4,-78.8*,0.2,-0.1
O=C(CCN1C(=O)c2ccccc2S1(=O)=O)Nc1ccc(Cl)cc1,1.5,-6.2,-2.9,-84.1*,-1.1,4.6
CC(C)c1ccc(N(CC(=O)NCc2ccco2)C(=O)CCC(=O)Nc2ccccn2)cc1,0.0,-2.8,39.2*,3.2,-0.2,-1.6
COC(=O)C(CCCCNC(=O)c1ccc([N+](=O)[O-])cc1)NC(=O)c1ccc([N+](=O)[O-])cc1 (centres undefined),0.4,-18.6,-1.4,-92.9*,-0.9,?
Cc1ccc2[nH]c(O)c(N=NC(=O)CCc3ccccc3)c2c1Br,0.1,3.2,32.1*,26.2,1.0,11.9
CN(CC(=O)Nc1ccccc1Sc1ccccc1)C1CCCCC1,60.2*,?,14.0,-0.1,1.2,-10.0
COc1ccccc1CC(=O)NCc1csc(-c2cccs2)n1,0.1,4.4,0.1,-6.3,-0.2,-3.0
Cc1ccc(NC(=O)c2ncn(CCCNCCCc3ccccc3)n2)cc1C,0.5,29.2,.,-91.1*,.,-80.4*
CCN1C(=O)[C@H]2[C@@H](c3ccc(C(F)(F)F)cc3)N[C@]3(CCCN(Cc4ccc(F)cc4)C3=O)[C@H]2C1=O,-0.1,12.8,.,-1.8,.,-1.6
COc1cccc(NC(=O)Cc2csc(COc3cccc(C)c3)n2)c1,0.0,27.7,2.4,.,-0.5,.
CCOc1c(Br)cc(C2CC(=O)Nc3cc4c(cc32)OCO4)cc1OC (centres undefined),0.7,-1.7,5.5,.,-1.0,.
CCn1cnc2cc(NCc3ccc(Br)cc3)ccc21,2.7,-5.4,-0.4,-25.3,13.2,13.5
OC(COC(c1ccc(F)cc1)c1ccc(F)cc1)CN1CCc2ccccc2C1 (centres undefined),0.4,23.8,1.8,-109.6*,1.3,-29.2
